# DAX1 inh-1: DAX1 (NR0B1) inhibitors on StAR promoter, primary screen, cell-based, luminescence, SF-1 (NR5A1), full-length DAX-1; HEK293T StAR-luciferase reporter, SF-1/DAX-1 repression relief; inhibition, % at 6.8 µM; 1.1% of 370,000 active;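 active = inhibition above the mean over all tested compounds plus 3 SD, cut at about 3.6% in these data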;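 also: 0% = DAX-1 cells with DMSO and 100% = cells lacking DAX-1 with DMSO; higher inhibition means more luminescence from relief of DAX-1 repression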
# ssDAF12 agonist: S. stercoralis DAF-12 nuclear receptor activators, primary screen, cell-based, luminescence, HEK293, GRIP1 co-expression, lit1-tk-luc | activation, % at 6.8 µM | AID 652126, 2013 | Nuclear hormone receptor DAF-12 (Strongyloides stercoralis) | 1% of 370,000 active | HEK293 ssDAF-12/GRIP1 lit1-tk-luc reporter; % of 3 µM dafachronic acid response;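 active = activation above the mean over all tested compounds plus 3 SD, cut at about 0.9% in these data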;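 also: 0% = DMSO-only wells and 100% = 3 µM delta7-dafachronic acid wells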
# DAX1 inh-2: DAX1 (NR0B1) inhibitors, primary screen, cell-based, HEK293, Gal4-DAX1, luciferase luminescence | 0.99% of 340,000 active | inhibition, % at 6.75 µM | AID 504766, 2011 | HEK293 Gal4-DAX1 luciferase reporter;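 active = inhibition above the mean over all tested compounds plus 3 SD, cut at about 4.2% in these data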;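 also: 0% = DAX1-transfected cells with DMSO and 100% = empty-vector control cells with DMSO; inhibition shows as a rise in luminescence from relieved DAX1 repression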
# Target sequence (P51843 207-470 limits assumed): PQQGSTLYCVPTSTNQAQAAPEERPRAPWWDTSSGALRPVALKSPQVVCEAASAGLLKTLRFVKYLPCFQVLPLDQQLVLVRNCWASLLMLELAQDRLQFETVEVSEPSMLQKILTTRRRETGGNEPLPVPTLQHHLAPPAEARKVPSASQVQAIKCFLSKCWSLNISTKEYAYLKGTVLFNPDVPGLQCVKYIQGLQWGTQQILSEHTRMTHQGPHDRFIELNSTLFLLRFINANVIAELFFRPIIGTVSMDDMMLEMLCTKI
# AHR activator: AHR activators, primary screen, cell-based, luminescence, luciferase reporter, human. Aryl hydrocarbon receptor (Homo sapiens), P35869. activation, % at 5 µM. AHR-responsive luciferase reporter cells. 2.5% of 320,000 active; in the data active = activation above about 47%;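 also: 0% = vehicle wells and 100% = reference agonist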
# hgDAF12 agonist: H. glycines DAF-12 receptor agonists, primary screen, cell-based, luminescence, HEK293, GAL4 fusion, UAS-luciferase; AID 687014, 2013; Nuclear hormone receptor DAF-12 (Heterodera glycines), GAL4 fusion; HEK293 GAL4-hgDAF12 UAS-luciferase reporter, agonist luminescence; normalized to butyrate control; activation, % at 6.8 µM; 1.8% of 370,000 active;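 active = activation above a cutoff set at the mean of all screened compounds plus 3 SD, cut at about 10% in these data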;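 also: 0% = DMSO wells and 100% = sodium butyrate wells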
# hcDAF12 agonist: H. contortus DAF-12 nuclear receptor activators, primary screen, cell-based, luminescence, HEK293, lit1-tk-luc reporter. activation, % at 6.8 µM. 1.4% of 370,000 active. AID 652067, 2013. HEK293 hcDAF-12 lit1-tk-luc reporter; 0% DMSO, 100% Δ7-dafachronic acid;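 active = activation above the mean of all tested compounds plus 3 SD, cut at about 5.5% in these data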;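 also: 100% = response to 3 µM Δ7-dafachronic acid high control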
# LXR ag: LXR agonists, Gal4 luciferase reporter, confirmation, counter-screen for hcDAF-12 agonist project, cell-based, luminescence, HEK293, H. contortus campaign. AID 743027, 2013. HEK293 Gal4-LXR tk-luc reporter, 24 h; normalized: DMSO 0%, positive control 100%. shares compounds with hcDAF12 agonist. activation, % at 6.8 µM. 3,400 tested, under 10 active;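 active = mean percent activation of the reporter above a cutoff set as the average over tested compounds plus their standard deviation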
# hcDAF12 conf: H. contortus DAF-12 receptor agonists, confirmation, cell-based, luminescence, HEK293, lit1-tk-luc, triplicate; activation, % at 6.8 µM; HEK293 hcDAF-12 lit1-tk-luc reporter; % of Δ7-dafachronic acid response; AID 743032, 2013; 61% of 3,400 active; shares compounds with hcDAF12 agonist;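 active = mean activation across triplicate tests above the threshold derived from the earlier primary screen, cut at about 5.5% in these data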;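 also: 0% = DMSO only wells and 100% = 3 µM Δ7-dafachronic acid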
# An asterisk follows results filed as active; . = not tested or not shown. An excerpt weighted towards active compounds, which were near 5.7% of everything screened.
SMILES,DAX1 inh-1,ssDAF12 agonist,DAX1 inh-2,AHR activator,hgDAF12 agonist,hcDAF12 agonist,LXR ag,hcDAF12 conf
CCC(=O)Nc1ccc(NC(=O)c2c(C)nc3ccccn23)cc1,1,-1,0,2,2,0,.,.
N=c1oc2ccccc2cc1-c1nc2ccccc2c(=O)[nH]1,2,0,0,12,1,8.3*,0,5
COc1cc(OC)c2c(=O)c3c(C(=O)O)c(O)ccc3oc2c1,-3,-1,.,.,-6,-1,.,.
S=C1NC2(CCCC2)Nc2ccccc21,0,0,2,37,3,6.7*,0,5
Cc1cc(C)c(S(=O)(=O)/N=C2\C=C(NS(=O)(=O)c3ccccc3)C(=O)c3ccccc32)c(C)c1,0,0.9*,-1,20,0,8.0*,0,1
CCCNC(=O)c1ccc(COc2cccc3ccccc23)o1,0,-1,-1,31,1,-2,.,.
O=C(O)CCC(=O)Nc1ccc(C(=O)OCC(=O)c2ccc(Cl)cc2Cl)cc1,0,-1,1,-1,-1,-1,.,.
Nc1nonc1N/N=C/c1c(O)ccc2ccccc12,-1,-1,-2,14,-2,-2,.,.
CCN(C(=S)Nc1cc(S(=O)(=O)N2CCOCC2)ccc1Cl)c1cccc2ccccc12,-1,1.2*,0,5,0,6.8*,0,1
Cc1ccc(Nc2nnc(SCC3CCCCO3)s2)cc1 (stereo not drawn),0,0,0,47,4,4,.,.
N#CCCCc1cc2cc(F)ccc2cn1,0,-1,1,-1,1,0,.,.
CCSc1nnc(NC(=O)c2csc(C)c2)s1,1,-1,1,-1,5,1,.,.
COc1ccc(CN(C)S(=O)(=O)c2nnc(NC(=O)c3ccccc3OC)s2)cc1OC,1,0,0,15,2,7.7*,0,4
CN(CCC(=O)Nc1ccc(Cl)cc1)Cc1ccccc1,1,-1,0,-1,0,-2,.,.
Cc1ccc(-c2csc(C(C#N)=C3CCCC3)n2)cc1,0,-1,-1,-2,2,0,.,.
COc1ccc(Nc2nc(N)nc(CSc3nc(C)cc(C)n3)n2)cc1,3,-1,-1,28,-2,-2,.,.
Nc1ccccc1N=Nc1ccccc1N,1,1,1,26,10,6.7*,1,9.2*
O=C(NCC1CCCO1)c1cc2c(s1)CCC2 (stereo not drawn),2,-2,4,5,4,7.7*,0,2
Cc1noc(C)c1NC(=O)N(C)C[C@@H]1OCc2cn(nn2)CCCC(=O)N([C@@H](C)CO)C[C@H]1C,1,0,.,.,0,0,.,.
CC(=O)c1cccc(S(=O)(=O)N2CCCC(c3nc4c(nnn4Cc4cccc(Cl)c4)c(=O)[nH]3)C2)c1 (stereo not drawn),-1,-2,1,-1,-2,-3,.,.
COc1ccc(OCc2cc(C(=O)N3CCCC(O)C3)no2)c2ccccc12 (stereo not drawn),3,1.2*,3,52*,11*,7.0*,1,9.2*
CCc1ccc(-n2nc3cc(C)c(N)cc3n2)cc1,3,4.1*,4,0,14*,16*,2,20*
Cc1ccc(C(=O)NC(=S)c2c(C)cc3ccccn23)cc1,2,4.1*,4,.,12*,7.5*,0,8.5*
CCOC(=O)/C=C/c1cc(F)ccc1O,1,-1,.,.,3,-1,.,.
Cc1cc(C)nc(SCC(=O)NNC(=O)c2cccs2)n1,0,-1,3,1,1,1,.,.
SMILES,DAX1 inh-1,ssDAF12 agonist,DAX1 inh-2,AHR activator,hgDAF12 agonist,hcDAF12 agonist,LXR ag,hcDAF12 conf
COc1ccc(-c2nnc(SCC(=O)Nc3ccc4cn[nH]c4c3)n2Cc2ccco2)cc1,-2,1,.,.,4,7.4*,0,5
COc1cccc(/C=C2/SC(=S)N(CC(=O)NNC(=O)c3ccccc3OC)C2=O)c1,0,0,0,19,2,8.5*,0,5
CC(CCN1CCC(C(O)(c2ccccc2)c2ccccc2)CC1)Oc1cccc(F)c1 (stereo not drawn),0,0,.,.,1,11*,0,2
O/C(=C\c1nc2ccccc2[nH]1)c1cccs1,1,1.0*,1,36,12*,8.5*,0,8.1*
CSc1cccc(NC(=O)CCc2ccccc2)c1,1,0,-1,14,4,3,.,.
O=C(Cc1ccccc1)Nc1ncccn1,0,-1,2,1,1,-1,.,.
O=C(Nc1ccc(Cl)cc1)[C@@H]1[C@@H]2C(=O)N(c3ccc4ccccc4c3)C(=O)[C@@H]2[C@H]2C=CC=NN21,0,0,-1,36,0,6.8*,0,2
COCCNC(=O)CSc1n[nH]c(=O)n1CCc1ccccc1,0,-2,1,2,-2,-1,.,.
CSc1ncccc1C(=O)OCC(=O)Nc1ccc(C)c(S(=O)(=O)N2CCOCC2)c1,-2,-1,-2,1,3,0,.,.
Cc1ccc2nc(-c3ccc(SCC(=O)N4CCc5ccccc54)nc3)[nH]c2c1,1,0,1,59*,5,7.1*,1,6.4*
Cc1nc2ccc(Cl)cc2nc(C)/c1=N\O,2,1.0*,5.3*,58*,11*,7.7*,0,6.3*
O=C(OCc1nc2ccccc2s1)c1cnccn1,1,0,3,13,7,8.2*,1,9.8*
